Test results published in ChEMBL document CHEMBL3988442, “University of Dundee, Small-Polar-MMV Screening Library” (2021).
The campaign covered roughly 69,000 compounds. About 420 (0.61%) showed an effect of 50% or more. The full list was thinned out, with strong results kept by preference.

target: T1, Histidine--tRNA ligase (Leishmania infantum) (UniProt A4I591); assay: Leishmania infantum Histidine tRNA synthetase (LdHisRS); format: functional; set-up: scale not given: in the data most compounds retested in dose-response had high values; details: 30 µM
T1 sequence (whole entry): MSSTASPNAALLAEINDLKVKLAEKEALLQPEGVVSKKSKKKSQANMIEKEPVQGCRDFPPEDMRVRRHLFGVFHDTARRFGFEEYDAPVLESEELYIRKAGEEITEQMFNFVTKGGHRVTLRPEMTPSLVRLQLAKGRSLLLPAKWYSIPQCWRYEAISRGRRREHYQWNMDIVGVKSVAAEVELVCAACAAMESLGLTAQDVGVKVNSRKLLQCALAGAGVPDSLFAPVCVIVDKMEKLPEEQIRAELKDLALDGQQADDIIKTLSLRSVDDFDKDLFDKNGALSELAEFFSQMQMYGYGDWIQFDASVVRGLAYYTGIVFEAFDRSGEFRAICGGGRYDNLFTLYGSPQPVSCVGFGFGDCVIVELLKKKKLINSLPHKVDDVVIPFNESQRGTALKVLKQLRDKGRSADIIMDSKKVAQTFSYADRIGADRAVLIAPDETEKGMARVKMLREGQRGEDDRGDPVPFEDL

Structure (SMILES)	Percent Effect [%]
CCn1nc2c(cc1=O)CN(Cc1nc(-c3cccs3)no1)CC2	25.9
CCn1nc2c(cc1=O)CN(c1ncnc3ccsc13)CC2	58.6
CN1CCN(Cc2cccc(NCc3cc[nH]n3)c2)CC1	12.3
CN(C)CC(=O)N1CCC2(CCc3ccc(-c4ccncc4)cc32)CC1	22.4
O=C(Nc1c(N2CCCC2)cccc1N1CCCC1)c1cnsn1	15.4
O=C1CC(c2ccccc2Br)c2sc(N3CCOCC3)nc2N1 (stereo unspecified)	87.5
Cn1ccc2c(-c3cc(N4CCCCC4)ncn3)ccnc21	54.8
CO[C@@H]1CC[C@H]2[C@H]1OCCN2C(=O)c1ccc(C)nc1	7.02
Cn1cc(C(=O)N2CC[C@@H]3[C@@H]2CCN3Cc2cccc(C#N)c2)cn1	3
Cc1ccc(S(=O)(=O)NC(CO)CC(C)C)cc1N(C)C (stereo unspecified)	43.4
COc1ccc(C)cc1CN1CCn2cccc2C1C (stereo unspecified)	42
CC(C)CN1C[C@H]2C[C@H](C(=O)N3CCCC3)[C@@H](C1)O2	13.2
Cc1ccc(CN2CCN(Cc3nccn3C)[C@H]3CS(=O)(=O)C[C@H]32)o1	16.8
COCC(=O)N[C@H]1C[C@H]2C(=O)NC[C@@H](CCC(=O)NC3CC3)N2C1	5.56
NC(=O)c1cnc2n1CCN(C(=O)c1ccc(Cn3cccc3)cc1)C2	63.2
COc1ncc(-c2c(C#N)c(N)nc3c2CCc2[nH]ccc2-3)cn1	95.7
O=C(C1=CCCC1)N1C[C@H](Oc2cccnc2)[C@H]2OCCC[C@H]21	3.85
Cc1ccoc1C(=O)N1C[C@H](OCC2CC2)[C@H]2OCCC[C@H]21	2.65
Cn1ccnc1Sc1ccc(N)cn1	91
Nc1ccc(C(=O)N2C[C@@H]3CC[C@H](C2)N(Cc2ccccc2)C3)cn1	9.57
O=C(CC1CCCCC1)N1C[C@H]2CC[C@@H]1CN(Cc1cccnc1)C2	9.68
O=C1[C@H]2CN(Cc3ccccc3)C[C@H]2CN1CCN1CCCC1	17.3
O=C(c1ncccn1)N1C[C@H]2CCC[C@@]2(COCc2cccnc2)C1	-3.92
Cc1ccncc1NC(=O)C1CSc2ncc(C)c(=O)n2C1 (stereo unspecified)	15.4

Structure (SMILES)	Percent Effect [%]
NC(=O)N1CC[C@@H]2O[C@@H](COCC(=O)N3CCCC3)CC[C@@H]21	0
Cc1cc(O)ccc1-c1cc(-c2cnn(C)c2C2CC2)c(C#N)c(N)n1	29.1
Cc1noc([C@@H]2C[C@@H]3CCN(c4nnc(C)s4)C[C@H]3O2)n1	13.5
O=C1[C@H]2CN(CC3CC3)C[C@H]2CN1Cc1cccc(F)c1	-1.5
O=C(c1ccco1)N1CCO[C@@H]2CN(c3ccccn3)CC[C@@H]2C1	17.5
Cc1nn(CCC#N)c(C)c1[C@@H]1C=C[C@@H](NCc2ccc(F)cc2)C1	25
Fc1cnc(N2C[C@@H]3C[C@@H](c4nc(C5CC5)cs4)O[C@@H]3C2)nc1	7.55
CN1CCN(c2cccc(NC(=O)NCc3csc(N(C)C)n3)c2)C1=O	64.7
CCCN(C(=O)c1cnc(C)cn1)c1nc2c(s1)CCc1c-2cnn1C	99
Nc1nc(CC(=O)N2CCCC(CCc3cccc(F)c3)C2)cc(=O)[nH]1 (stereo unspecified)	78.3
Cc1nc(CN2CCc3nc(N4CCCC4)nc(NC(C)C)c3C2)cs1	92.3
Cn1cccc(NC(=O)COc2ccc(Cl)cc2)c1=O	34.5
Nc1cc(N2CCCC(COc3ccc(F)cc3)C2)ncn1 (stereo unspecified)	28.9
CS(=O)(=O)N1C[C@H]2CCCN(Cc3cccs3)[C@H]2C1	5.26
O=C(Cc1cccc(F)c1)N1C[C@H]2CN(Cc3ccccn3)C[C@H]2C1	15.4
Cc1ccc(-c2nc(CN3CCc4nn(C)c(=O)cc4C3)no2)cc1	52.4
COc1cc2c(nn1)CCN(Cc1noc(-c3ccccc3)n1)C2	24
Cc1nnsc1CNC(=O)Nc1cccc(N2CCN(C)C2=O)c1	11.8
Cc1nnc(N2C[C@H](C(=O)NCC3CC3)[C@@H]3CCO[C@@H]3C2)s1	2.91
CNC(=O)CN1CC[C@H]2CN(C(=O)c3cc[nH]n3)C[C@H]2C1	16.7
CNc1nc2c(s1)C(c1cccc(F)c1F)CC(=O)N2 (stereo unspecified)	45.7
CC(C)NC(=O)[C@H]1C[C@@H]2[C@@H](C1)OCCN2Cc1ccco1	5.56
COc1cccn(CC(=O)N(C)CCCOc2c(C)cccc2C)c1=O	110
CCn1nnc2c1C(COCC(=O)N(C)C)CN(Cc1ccco1)C2 (stereo unspecified)	50.9

Structure (SMILES)	Percent Effect [%]
COC(=O)CN1N=C(C(=O)N2CCCC2)S(=O)(=O)c2ccccc21	12.2
CCc1cccc(OCCCN(C)C(=O)CN2CCNC2=O)c1	8.85
COc1ccc(F)c(CN2CC(=O)N(c3ccccc3C)CC2C)c1 (stereo unspecified)	31.3
Cc1cnccc1CNCc1ccc(OC23CCCN(CC2)C3)cc1 (stereo unspecified)	36.5
COCC1c2c(cnn2C)CCN1C(=O)c1cscn1 (stereo unspecified)	11.7
O=C1O[C@@H]2CN(S(=O)(=O)N3CCCC3)C[C@@H]2N1CCc1cccc(Cl)c1	7.29
Cn1cc(CNc2cnn(CC3CCCO3)c2)c(-c2ccncc2)n1 (stereo unspecified)	30.7
CC(C)n1ncc2c1NC(=O)CC2c1ccccc1Cl (stereo unspecified)	22.5
CCn1nnc2c1C(COC)CN(Cc1cccs1)C2 (stereo unspecified)	13.5
Cn1cc(C(=O)N[C@@H]2CN(Cc3cccnc3)[C@@H]3CCCO[C@@H]32)cn1	22.9
CCn1nc2c(cc1=O)CN(Cc1coc(-c3ccccc3)n1)CC2	14.9
CCCOc1ccc(C(=O)N2CC[C@H]3CC[C@@H](C2)N3)cc1Cl	9.17
c1cc2nccc(CC3CCCN(Cc4c[nH]cn4)CC3)c2cn1 (stereo unspecified)	24.7
Cn1ccc2c(-c3cc(N4CCOCC4)ncn3)ccnc21	9.52
CCCn1nc2c(cc1=O)CN(CC(=O)Nc1cc(C)no1)CC2	18.2
O=C(NC[C@H]1CC[C@H](c2ccnc3ncnn32)CC1)c1ccccn1	7.04
Cc1nc(CN2CCCC2c2noc(C3CC3)n2)nc2ccccc12 (stereo unspecified)	42.2
O=C(c1ccc(S(=O)(=O)NC2CCC2)cc1)N1CC[C@H]2CNC[C@H]21	-8.06
O=C(Cc1csc(-c2ccco2)n1)N1CCN(c2nccs2)CC1	20
O=C(Cc1ccccc1)N1CC[C@@H]2CNS(=O)(=O)[C@@H]2CC1	28.1
O=C(NCc1ccco1)[C@H]1CC[C@@H]2[C@@H](CCN2Cc2nccs2)O1	31.5
CCC1=N[C@@]2(CC[C@@H]3CN(S(C)(=O)=O)C[C@@H]32)C(=O)N1CC(C)C	7.96
Cc1cnc(C(=O)N(CCN(C)C)Cc2ccc(Cl)cc2)cn1	24
